# Screening results from PubChem.
# MITF inh = blocks human microphthalmia-associated transcription factor. 0.91% of 650,000 active. AID 1259374. inhibition, % at 2.6 µM. O75030. AlphaScreen MITF homodimerization, bead proximity signal; in the data active = inhibition above about 50%;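 note: 0% = vehicle wells with protein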
# TEAD-YAP inh = TEAD-YAP interaction inhibition. 1.4% of 640,000 active. inhibition, % at 9.12 µM. HEK-TIYL cells, TEAD-Gal4/YAP UAS-luciferase luminescence. AID 1259422; in the data active = inhibition above about 32%;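 note: 0% = median of test compound wells and 100% = reference inhibitor wells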
# FBW7 act = human FBW7 E3 ligase activation, primary screen | Q969H0 | AlphaScreen FBW7–phospho-cyclin E peptide binding, activator screen | normalized activity (activation), % at 26.1 µM | 0.13% of 650,000 active | AID 1259310; in the data active = normalized activity above about 1.9%;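 note: purified mutant Fbw7 with reduced substrate affinity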
# Target sequence (Q969H0 whole entry, looked up): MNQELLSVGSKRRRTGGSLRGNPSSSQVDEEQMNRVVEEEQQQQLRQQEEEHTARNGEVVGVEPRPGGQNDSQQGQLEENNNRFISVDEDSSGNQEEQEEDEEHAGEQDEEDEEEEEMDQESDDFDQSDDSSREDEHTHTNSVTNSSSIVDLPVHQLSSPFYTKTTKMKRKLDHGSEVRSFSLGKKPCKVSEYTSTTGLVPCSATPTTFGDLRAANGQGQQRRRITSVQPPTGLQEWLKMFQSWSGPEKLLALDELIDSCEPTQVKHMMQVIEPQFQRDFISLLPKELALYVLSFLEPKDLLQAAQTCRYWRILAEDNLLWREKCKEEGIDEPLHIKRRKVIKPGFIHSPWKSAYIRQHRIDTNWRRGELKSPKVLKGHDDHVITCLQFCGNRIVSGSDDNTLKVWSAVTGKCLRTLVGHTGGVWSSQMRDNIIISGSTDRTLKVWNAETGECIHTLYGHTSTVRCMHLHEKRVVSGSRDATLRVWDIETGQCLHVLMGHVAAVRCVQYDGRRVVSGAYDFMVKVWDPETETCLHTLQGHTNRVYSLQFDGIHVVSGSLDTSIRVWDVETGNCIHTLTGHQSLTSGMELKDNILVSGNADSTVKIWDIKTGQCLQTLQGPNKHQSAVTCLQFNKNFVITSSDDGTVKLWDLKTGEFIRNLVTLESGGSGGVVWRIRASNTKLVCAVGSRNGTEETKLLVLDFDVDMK
# GPR151 activ = activates the human receptor GPR151. PathHunter beta-arrestin GPR151 cells, luminescence. Q8TDV0. activation, % at 11.2 µM. 1% of 650,000 active; in the data active = activation above about 4.9%;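 note: 0% = median of compound wells and 100% = cells with positive control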
# GPR151 confirm = human GPR151 activation, confirmation screen; shares compounds with GPR151 activ; GPR151 PathHunter beta-arrestin cells, luminescence, 90 min; % of EA-reagent control over plate median; 6,700 tested, under 10 active; activation, % at 11.2 µM; AID 1508609;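 active = mean percent activation across replicates above the confirmation screen cutoff of 4.91%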
# GPR119 ag = activates human GPR119 in a GPR151 counter-screen | GPR119 PathHunter beta-arrestin cells, luminescence, 90 min; 0 = compound-well median, 100 = enzyme-acceptor control | shares compounds with GPR151 activ | 0.3% of 6,700 active | AID 1508611 | activation, % at 11.2 µM;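 active = mean percent activation in the counterscreen above 29.09%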;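 note: counterscreen on off-target GPR119 to flag nonselective hits from the GPR151 activator screen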
# Active calls of the source: *; . = no result given. An excerpt weighted towards active compounds, which were near 3.5% of everything screened.
SMILES,MITF inh,TEAD-YAP inh,FBW7 act,GPR151 activ,GPR151 confirm,GPR119 ag
CCOC(=O)C1CCCN(CCC(C)c2ccccc2)C1 (stereo not drawn),34,1,0,8.1*,0,-5
COC(=O)C(=C/C=C/N(C)c1ccccc1)C(=O)OC,22,-16,0,-1,.,.
Cc1ccc(S(=O)(=O)C2CCN(C(=O)c3cc(C)n(C)n3)CC2)cc1,3,8,0,0,.,.
Nc1cccc(-c2cc(Nc3ccc(Oc4ccccc4)cc3)nc(N)n2)c1,7,52*,0,4.9*,1,-7
CC1Sc2cc(S(=O)(=O)CCC(=O)Nc3ccccc3F)ccc2NC1=O (stereo not drawn),-1,-3,0,5.3*,0,-7
COc1ccc(C)cc1S(=O)(=O)N(CC(=O)N1CCOCC1)Cc1ccccc1,9,3,0,12*,-1,-5
CC(=O)c1ccc(-n2nnnc2SCC(=O)N(C(C)C)C(C)C)cc1,7,4,-1,-1,.,.
Cc1ccc(Sc2cc(C(=O)NC3CC3)c3ccccc3n2)cc1,3,1,0,5.4*,0,-5
CCN(CC)c1nc2nonc2nc1Nc1cccc(Br)c1,6,1,0,0,.,.
O=C(NC1CCN(C(=O)Nc2cccc(F)c2)CC1)c1cccc(F)c1,-2,8,0,0,.,.
COC(=O)c1nsc(Cl)c1Cl,10,8,0,6.8*,0,-8
CCOc1cc(/C=C(\C#N)C(=O)c2ccccc2)ccc1OCCn1c([N+](=O)[O-])cnc1C,5,-8,0,8.9*,-1,0
COc1ccc(/C=C2\C(=O)NC(=O)N(c3ccccc3OC)C2=O)cc1,-4,-3,0,4.9*,0,10
Cc1cc(C)c2cc(C#N)c(N3CCCN(C(=O)CCC(=O)O)CC3)nc2c1,6,-7,0,1,.,.
CCc1ccc(OCC(=O)Nc2cc(C)on2)cc1,4,-51,0,-1,.,.
COc1ccc(Cl)cc1C(=O)NCCCN1CCN(c2ccccc2)CC1,6,-3,0,3,.,.
Cc1cc(Nc2ccc(N3CCOCC3)cc2)nc(Nc2ccccn2)n1,8,12,0,3,.,.
CCOc1ccc(Cl)cc1S(=O)(=O)NC(C)c1ccccc1 (stereo not drawn),-6,-9,0,5.1*,0,5
COc1ccc(CC(=O)NNC(=O)CSc2nc(C)c(C)c(=O)[nH]2)cc1,8,5,0,6.3*,0,-6
O=C(NCc1cccs1)Nc1ccccc1,-4,-14,0,0,.,.
CC(C)(C)C(=O)Nc1nnc(-c2ccc([N+](=O)[O-])cc2)s1,-3,-36,0,1,.,.
CCc1ccc(N2C(=O)NC(=O)/C(=C/c3cc(OC)c(O)c(OC)c3)C2=O)cc1,-12,-1,0,1,.,.
N#Cc1cc2c(ccc3ccccc32)oc1=N,-9,-4,0,6.1*,-1,-13
Cc1ccc(NC(=O)C(=O)N/N=C/c2ccc([N+](=O)[O-])cc2)cc1C,-18,-18,0,15*,0,14
COc1ccc(C(=O)NCC(=O)N/N=C/c2cccc(Br)c2)cc1OC,16,0,0,2,.,.
SMILES,MITF inh,TEAD-YAP inh,FBW7 act,GPR151 activ,GPR151 confirm,GPR119 ag
CCOc1ccc(/C=N/n2c(C)nc3ccccc3c2=O)cc1,-4,0,0,-1,.,.
COCCCNC(=O)Cc1ccc(F)cc1,0,10,0,0,.,.
COc1ccc(CN2CCN(Cc3ccc(OC)c(OC)c3OC)CC2)cc1OC,48,16,0,5.9*,0,6
NS(=O)(=O)c1ccc(NC(=O)c2ccc(-c3ccc([N+](=O)[O-])cc3Cl)o2)cc1,0,-3,0,0,.,.
CC(C)(C)NS(=O)(=O)c1ccc(NC(=O)COc2ccc3ccccc3c2)cc1,0,10,0,1,.,.
Nc1nc2ncc(CNc3ccc(C(=O)NC(CCC(=O)O)C(=O)O)cc3)nc2c(=O)[nH]1 (stereo not drawn),12,15,0,0,.,.
O=C(O)Cn1cc(/C=N/NC(=O)CN2CC(c3ccccc3)CC2=O)c2ccccc21 (stereo not drawn),-6,-4,0,-1,.,.
Cc1cc(C(=O)N2C=CC(C(F)(F)F)=NCC2)nn1C,4,-3,0,5.0*,0,-3
O=C(O)c1cc2c(ccc3ccccc32)o1,-5,-12,0,-1,.,.
COc1cccc(/C=N/N(CCC#N)C2=NS(=O)(=O)c3ccccc32)c1O,9,-1,0,10*,1,-7
COc1cccc(N2C(=O)NC(=O)/C(=C/c3ccc(O)c(O)c3)C2=O)c1,-24,-3,0,5.1*,1,5
Cc1cc(Nc2ccc(N3CCOCC3)cc2)nc(Nc2ccc(-n3ccnc3)cc2)n1,4,99*,0,8.9*,3,63*
Cc1cc(C(=O)Nc2ccc(F)cc2F)no1,8,-27,1,6.5*,0,-3
O=C(Nc1ccccc1Oc1cccnc1)C1CCCN(Cc2c[nH]c3ccccc23)C1 (stereo not drawn),10,1,0,-1,.,.
Nc1c(-c2ccccc2)c(-c2ccccc2)nn1Cc1ccccc1,11,-3,1,6.9*,1,4
O=C(O)c1ccccc1C(=O)c1ccc(Cl)c(N2C(=O)CCC2=O)c1,-18,-8,0,1,.,.
CCOc1cc(/C=C2\C(=O)NC(=O)N(c3cc(C)ccc3C)C2=O)ccc1O,-9,18,-1,8.9*,0,12
CCN(CC)S(=O)(=O)c1ccc(S(=O)(=O)c2ccc(S(=O)(=O)N(CC)CC)cc2)cc1,-2,5,0,5.9*,-1,-1
CCCNC(=O)C(=O)NCCc1ccc(OC)c(OC)c1,3,4,0,6.2*,0,-7
COC(=O)c1c(C)[nH]c(C)c1-c1cccc2ccccc12,8,9,0,1,.,.
O=C(CCCN1C(=O)c2cccnc2C1=O)Nc1ccc(C(F)(F)F)cc1,4,11,0,9.0*,2,0
Cc1cc(Cl)ccc1NC(=O)C(=O)N/N=C/c1ccc([N+](=O)[O-])cc1,-1,-3,0,-1,.,.
CCOc1ccc(N2C(=O)NC(=O)/C(=C\c3ccc(O)c(OC)c3)C2=O)cc1,14,3,0,1,.,.
C=CCOc1ccc(C(=O)N(Cc2nc(-c3ccc(OC)c(OC)c3)no2)C(C)C)cc1,12,0,0,12*,-1,6
O=C(Nc1c(Cl)cccc1Cl)c1cccc(F)c1,-18,-11,0,0,.,.
NC(=O)CCC/C=C\C[C@@H]1[C@@H](/C=C/[C@@H](O)CCc2ccccc2)[C@H](O)C[C@@H]1O,-2,.,.,7.0*,1,3
